Assay in all cases: NCI-60 one-dose screen, 48 h (100 = growth as untreated, 0 = no growth, -100 = all killed)
Conditions in all cases: 10 µM unless noted

Assay [1] relates to T-47D breast.
The test system of assay [2] is BT-549 breast.
Assay [3] concerns MDA-MB-435 melanoma.
Assay [4] concerns SW-620 colon.
In assay [5] the test system is MCF7 breast.
Assay [6] relates to HCT-116 colon.
The subject of assay [7] is HCC-2998 colon.
Assay [8] has as its system KM12 colon.

This is part of a sample that, as a whole, favours compounds with a hit. Of some 83,000 tested, about 20% had one in any assay.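 Values shown are percent growth following 48 h exposure of cells in 96-well plates to a single concentration of compound; below 10 was considered active.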 A number with no mark means an inactive call. The source made the active and inactive calls.

Take `CC(C)C(/C=C/c1[nH]ncc1-c1cc(Cl)ccc1O)N1CCOCC1` (centres undefined): the growth is 94.9% in assay [1]; 90% in assay [2]; 95.8% in assay [3]; 98.4% in assay [4]; 76.8% in assay [5]; 89.3% in assay [6]. In addition, the growth in assay [7] is 104%; in assay [8], 99.6%.
In the case of `CCCCCCNC(=O)Oc1ccc(/C(=C(/C)c2ccc(Cl)cc2)c2ccc(OCCN3CCCCCC3)cc2)cc1`, the growth in assay [1] is 48.2%; in assay [2] it was 101%; in assay [3] it was 70%; in assay [4], 22.4%; in assay [5], 15.7%; in assay [7], 90.7%. For the same molecule, the growth in assay [8] is 58.9%.
Turning to `Fc1ccc(-c2cn3c(-c4c[nH]c5ccc(Br)cc45)csc3n2)cc1`, the growth was 66.3% in assay [1]; 95.4% in assay [2]; 83.1% in assay [3]; 81.4% in assay [4]; 60.9% in assay [5]; 73.8% in assay [6]. Moreover, the growth is 100% in assay [7] and 66.5% in assay [8].
Regarding `C=C1CCc2nc(SCC(=O)O)ccc2N1`, the growth in assay [1] is 98.5%; in assay [2], 114%; in assay [3], 101%; in assay [4], 106%; in assay [5], 99.5%; in assay [6] it was 98%. Besides, the growth in assay [7] was 103%; in assay [8] it was 102%.
On to `C#CCOc1ccccc1C(OC(=O)c1ccccc1)C(=O)NC(C)(C)C(C)(C)C` (centres undefined), for which the growth in assay [1] was 73.5%; in assay [2], 85%; in assay [3], 96.2%; in assay [4], 96.9%; in assay [5], 79.9%; in assay [6], 60.5%. The growth in assay [7] was 96.1%; in assay [8] it was 92.7%.
Regarding `O=C1CSC(c2cn(-c3ccccc3)nc2-c2ccc(Cl)cc2)N1c1ccccc1` (centres undefined), the growth was 102% in assay [1]; 109% in assay [2]; 103% in assay [3]; 120% in assay [4]; 83.5% in assay [5]; 95.4% in assay [6]. Besides, the growth in assay [7] is 111%; in assay [8] it was 102%.
For the molecule `CC(C)[C@H]1c2[nH]c3ccccc3c2C[C@H]2C(=O)N(CCCCCCC(=O)NO)CC(=O)N12`, the growth in assay [1] is 62.4%; in assay [2] it was 101%; in assay [3], 74.9%; in assay [4], 82.3%; in assay [5] it was 59.5%; in assay [6] it was 59.2%. For the same molecule, the growth in assay [7] was 102%; in assay [8], 88.8%.
`O=C(CSc1nc2ccccc2c(=O)n1-c1ccccc1)N/N=C/c1ccc(Oc2ccc(Cl)cc2)cc1`: the growth in assay [1] is 82.5%; in assay [2] it was 69.9%; in assay [3], 84.6%; in assay [4] it was 43.1%; in assay [5] it was 64.5%; in assay [6], 5.62% (active). For the same molecule, the growth in assay [7] is 95.4%; in assay [8], 83.7%.
As for `CCCc1cc2cc(-n3nc(CC)c4c3CC(C)(C)CC4=O)cc(NC3CCC(O)CC3)c2c(=O)[nH]1` (centres undefined), the growth in assay [1] was 29.6%; in assay [2], 38.7%; in assay [3] it was 0.0389% (active); in assay [4], 12.3%; in assay [5], 17.7%; in assay [6] it was 6.5% (active). In addition, the growth in assay [7] is 8.95% (active); in assay [8], 15.4%.
With `CCOC(=O)C1=C(C)NC(C)=C(C(=O)OCc2ccccc2)C1c1cccc(C#N)c1` (centres undefined), the growth was 27% in assay [1]; 31.7% in assay [2]; -10.4% (active) in assay [3]; 29.7% in assay [4]; 21.2% in assay [5]; 13.2% in assay [6]. In addition, the growth is 70.8% in assay [7] and 25.5% in assay [8].
For the molecule `CN1CCN(Cc2ccc(NC(=O)c3cncc(C#Cc4cnc5ccc(OCCCS(C)(=O)=O)nn45)c3)cc2C(F)(F)F)CC1`, the growth in assay [1] was 16.2%; in assay [2], -21.5% (active); in assay [3] it was -22.7% (active); in assay [4] it was 1.18% (active); in assay [5] it was -12.8% (active); in assay [6], 1.88% (active). Further, the growth in assay [7] is -22% (active); in assay [8], -3.51% (active).
`CCCCCC[n+]1ccc(SCC(=O)n2ccc3ccccc32)c2ccccc21`: the growth in assay [1] was 59.1%; in assay [2], 73.2%; in assay [3], 101%; in assay [4], 92.1%; in assay [5], 75.6%; in assay [6] it was 73.2%. The growth in assay [7] was 92.8%; in assay [8], 84.3%.
For the molecule `Nc1nc(=O)n([C@H]2C[C@H](O)[C@@H](CO)O2)cc1C=O`, the growth was 113% in assay [1]; 116% in assay [2]; 110% in assay [3]; 107% in assay [4]; 96.1% in assay [5]; 91.3% in assay [6]. The growth is 87.7% in assay [7] and 103% in assay [8].
In the case of `COc1ccc(/C=N/NC(=O)c2c(N)nn(C)c2Nc2ccccc2)cc1Oc1ccccc1`, the growth is 78.1% in assay [1]; 94.1% in assay [2]; 101% in assay [3]; 100% in assay [4]; 75.3% in assay [5]; 101% in assay [7]. For the same molecule, the growth in assay [8] was 92.7%.
For the molecule `COc1ccc(/C(=N\NC(N)=S)c2ccc(Cl)cc2)cc1OC`, the growth in assay [1] is 18.1%; in assay [2], 14.2%; in assay [3] it was -35.1% (active); in assay [4], 15.9%; in assay [5] it was 14.4%; in assay [7], 52.6%. Also, the growth in assay [8] was 19.4%.
In the case of `CC/C(=C(/c1ccc(Cl)cc1)c1ccc(OCCN)cc1)c1ccccc1`, the growth in assay [1] was 93.1%; in assay [2], 129%; in assay [3], 96.7%; in assay [4] it was 16.5%; in assay [5], 54.9%; in assay [7], 83.7%. Further, the growth in assay [8] was 84.7%.
In the case of `O=S(=O)(NCCCNc1nccc(-c2[nH]c(-c3ccccc3)nc2-c2ccc(F)c(O)c2)n1)c1cccc(F)c1`, the growth in assay [1] is 73.4%; in assay [2], 96.4%; in assay [3] it was 38%; in assay [4], 120%; in assay [5] it was 78.3%; in assay [6], 72.2%. Further, the values for the growth in assay [7] and in assay [8] were 114% and 88.9%, respectively.
As to `COc1ccc2c(c1)C=CC1(O2)Oc2ccc(OC)cc2C=C1C` (centres undefined), the growth in assay [1] is 45%; in assay [2] it was 26.5%; in assay [3], -35.3% (active); in assay [4], 29.8%; in assay [5], 12.1%; in assay [7], 24.1%. Moreover, in assay [8], the growth is 27.9%.
On to `CCc1cc(OC(=O)N2CCN(CCC(C)(COC(C)(C)C)COC(C)(C)C)CC2)ccc1Nc1cc(-c2ccc(-n3cccn3)cc2)[nH]n1`, for which the growth in assay [1] is 61%; in assay [2] it was 108%; in assay [3], 85.3%; in assay [4], 94.8%; in assay [5], 50.1%; in assay [6], 66.3%. Moreover, the results for the growth in assay [7] and in assay [8] were 91.5% and 85.6%, respectively.
In the case of `NC(=O)c1ncn2c(=O)n(CCF)nnc12`, the growth was 88.8% in assay [1]; 110% in assay [2]; 82.4% in assay [3]; 40.4% in assay [4]; 57.8% in assay [5]; 56.4% in assay [7]. In addition, in assay [8], the growth is 83.5%.
Regarding `O=C(/C=C/c1cc(Cl)ccc1Cl)Nc1ncc(Cc2ccc(Cl)cc2)s1`, the growth in assay [1] is 63.8%; in assay [2], -46.5% (active); in assay [3], -37% (active); in assay [4], 20.8%; in assay [5], 16.2%; in assay [6], 2.67% (active). The results for the growth in assay [7] and in assay [8] were 13.3% and 13.1%, respectively.
For `CCc1nnc(NC(=O)c2cc(-c3ccc(Cl)cc3Cl)oc2C)s1`, the growth in assay [1] was 61.7%; in assay [2] it was 90.4%; in assay [3], 90.6%; in assay [4] it was 93.3%; in assay [5] it was 84.9%; in assay [6], 42.2%. Besides, the growth in assay [7] was 111%; in assay [8] it was 72.7%.
`COc1cc(C(=O)c2cc(C(C)=O)c3c(C)cccn23)cc(OC)c1OC`: the growth in assay [1] is 81.8%; in assay [2] it was 104%; in assay [3] it was 97.3%; in assay [4], 104%; in assay [5], 82.7%; in assay [6] it was 95.1%. Further, the values for the growth in assay [7] and in assay [8] were 105% and 96.5%, respectively.
In the case of `CNC(=O)Nc1ccc(Nc2cc(-c3ccc(-n4cccn4)cc3)[nH]n2)c(C)c1`, the growth in assay [1] is 104%; in assay [2] it was 111%; in assay [3], 105%; in assay [4], 126%; in assay [5], 81.2%; in assay [6], 107%. Also, the results for the growth in assay [7] and in assay [8] were 123% and 101%, respectively.
Turning to `O=S(=O)(NCCCNc1nccc(-c2[nH]c(-c3ccccc3)nc2-c2ccc(F)c(O)c2)n1)c1cccc2ccccc12`, the growth in assay [1] is 51.3%; in assay [2], 69.2%; in assay [3], 36.9%; in assay [4], 68.9%; in assay [5], 44.9%; in assay [6], 34.6%. The growth is 99% in assay [7] and 55.7% in assay [8].
On to `COc1ccc(-c2cnc(NC(=O)CCCCCCNC(=O)C(O)(O)C(F)(F)F)s2)cc1`, for which the growth is 0.87% (active) in assay [1]; -11.9% (active) in assay [2]; 5.55% (active) in assay [3]; 0.251% (active) in assay [4]; 7.73% (active) in assay [5]; -9.91% (active) in assay [6]. In addition, the growth was -46.5% (active) in assay [7] and -47.8% (active) in assay [8].
`O=C(/C=C/c1cccc(C(F)(F)F)c1)Nc1cccc(C(F)(F)F)c1`: the growth in assay [1] was -6.89% (active); in assay [2], 118%; in assay [3], 48.5%; in assay [4], 33.5%; in assay [5] it was 30.9%; in assay [7] it was 57.4%. The growth in assay [8] was 24.4%.
Consider `CCc1cc2c(cc1Cl)nc1c(=O)[nH]c(=O)nc-1n2CCOCC(C)(C)C`, for which the growth was 80.7% in assay [1]; 95% in assay [2]; 33.5% in assay [3]; 89.5% in assay [4]; 58.2% in assay [5]; 73.3% in assay [6]. Besides, the growth is 84.1% in assay [7] and 76.5% in assay [8].
`Cn1cc(-c2cc3ncnc(Nc4ccc(NC(=O)Nc5cc(C(C)(C)C)on5)cc4)c3s2)cn1`: the growth is 1.81% (active) in assay [1]; 16.4% in assay [2]; 17.5% in assay [3]; 24.4% in assay [4]; 18.5% in assay [5]; 74.1% in assay [7]. In addition, in assay [8], the growth is 15.7%.

These data come from PubChem BioAssay (NCI).
